# Screening results: PubChem BioAssay, National Center for Advancing Translational Sciences (NCATS)
# Rab9 promoter act: Rab9 promoter activation | Huh7 Rab9 promoter-luciferase reporter, luminescence, 24 h | Potency, µM (top dose mostly 9.22 µM), inactives show at the highest dose activation, negative = inhibition, usual class: activators | actives 2.8% (n = 320,000) | AID 485297; also: % of control where 0% means no effect; nearly all actives have a fitted effect of over 60% in size
#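 Huh7 cells stably carrying a Rab9 promoter-luciferase reporter, 1500 cells per well in OP-MEM I with 10% FBS, treated with compound 24 hours at 37C. Luciferase activity read by luminescence after 10 minutes with Amplite reagent.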
# ELG1 repair inh: ELG1-dependent DNA repair inhibition | HEK293T ELG1-luciferase reporter, luminescence, 16 h; DNA damage induced by 5-fluorouridine | Potency, µM (doses to about 46.1 µM), without a hit: top-dose activity change, negative = inhibition, hits mostly inhibitors | actives 2.3% (n = 330,000) | AID 504467; also: % is scaled to controls: 0 for no effect and ±100 for the full control effect; nearly all actives have a fitted effect of over 55% in size
#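 DMSO vehicle served as the neutral condition. Each well held 2,000 cells given 5-fluorouridine plus compound; after 16 hr at 37 °C/5% CO2, ONE-Glo was added and luciferase measured 30 min later.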
# SMN2 splice enh: SMN2 splice variant enhancement | HEK293 SMN2-luciferase splicing reporter, luminescence, 30-36 h | Potency, µM (highest dose often 46.1 µM), inactives show at the highest dose activity change, positive = activation, actives largely listed as activators | actives 2.8% (n = 210,000); also: % of control where 0% means no effect; nearly all actives have a fitted effect of over 55% in size
#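 qHTS luciferase splicing reporter: luminescence rises when SMN2 exon 7 is included in transfected HEK293 cells. Compound exposure lasted 30-36 h at 37C, with 4.5 mM final sodium butyrate as control, followed by a ONE-Glo read.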
# ELG1 genotox: genotoxicity induction in ELG1-luciferase HEK293T cells; HEK293T ELG1-luciferase reporter, luminescence, 16 h; Potency, µM (titrated, usually from 46 µM), without a hit: at the top dose activity change, positive = activation, actives largely listed as activators; actives 1.3% (n = 330,000); AID 504466; also: % of control where 0% means no effect; nearly all actives have a fitted effect of over 60% in size
#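 Luminescence read-out: rising ELG1-luciferase signal, reflecting elevated ELG1 protein under genetic stress, flags genotoxic compounds. Cells were treated for 16 hr at 37 °C before ONE-Glo detection.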
# FLuc counter: firefly luciferase modulation, counter-screen for miR-21 project; Potency, µM (highest dose often 57.5 µM), inactives show at the top dose activity change, negative = inhibition, most hits filed as inhibitors; AID 588342; purified FLuc, Km substrates, luminescence inhibition; P08659; actives 6.9% (n = 360,000);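 also: plate controls were vehicle for no effect and reference inhibitor for full effect; nearly all actives have a fitted effect of over 55% in size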
# Target sequence (P08659 whole entry, looked up): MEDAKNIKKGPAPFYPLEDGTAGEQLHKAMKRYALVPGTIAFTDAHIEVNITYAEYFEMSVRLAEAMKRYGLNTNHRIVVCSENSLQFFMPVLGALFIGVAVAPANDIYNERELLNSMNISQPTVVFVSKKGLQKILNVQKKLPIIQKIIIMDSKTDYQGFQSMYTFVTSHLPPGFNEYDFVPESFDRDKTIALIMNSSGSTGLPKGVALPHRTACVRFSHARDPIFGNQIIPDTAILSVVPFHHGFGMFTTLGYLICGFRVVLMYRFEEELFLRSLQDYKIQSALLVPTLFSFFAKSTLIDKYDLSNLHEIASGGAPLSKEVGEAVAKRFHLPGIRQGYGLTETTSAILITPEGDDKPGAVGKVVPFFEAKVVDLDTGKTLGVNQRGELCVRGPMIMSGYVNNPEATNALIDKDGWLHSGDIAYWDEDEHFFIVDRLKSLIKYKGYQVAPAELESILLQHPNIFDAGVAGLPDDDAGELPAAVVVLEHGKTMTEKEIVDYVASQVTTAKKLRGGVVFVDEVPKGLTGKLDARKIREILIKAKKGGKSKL
#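 Purified P. pyralis luciferase (10nM final) with 10uM D-luciferin and 10uM ATP (Km levels) in 50mM Tris acetate pH 7.5, 10mM Mg acetate, 0.01% Tween-20, 0.05% BSA; qHTS 6-point titration, ~60 µM downward; luminescence read.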
# NPC1 promoter act: activators of NPC1 promoter; Huh7 NPC1 promoter luciferase reporter, 24 h; Potency, µM (highest dose often 9.22 µM), for inactives: at the highest dose activation, most hits filed as activators; actives 2.4% (n = 320,000); AID 485313; also: % of control where 0% means no effect; nearly all actives have a fitted effect of over 60% in size
#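 NPC1 promoter–luciferase Huh7 cells; 24 h compound; luminescence.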
# Numbers without * were called inactive; ? = inconclusive; · = not tested or not shown; [ ] = dose if it differs, or a comment. Shown are actives, neighbours in structure and some others; about 9.3% of the full set was active somewhere. Calls follow the shape of the dose curve; as a rule, active = well fitted curve in the direction sought with a large enough effect; inconclusive = small, poorly fitted or top-dose-only effect, or another doubt; inactive = no such curve, though single readings can be large; an effect the other way counts as inactive or inconclusive. Potency is read from the fitted curve at half-maximal effect.
SMILES,Rab9 promoter act,ELG1 repair inh,SMN2 splice enh,ELG1 genotox,FLuc counter,NPC1 promoter act
N/C(=N\OC(=O)c1ccc2ccccc2c1)c1ccncc1,1.41µM*,?,·,4.61µM*,1.9µM*,1.26µM*
Cc1cccc(N2CCN(Cc3nc(CC4CC4)no3)CC2)n1,11.5%,3.2%,·,-0.3%,0.4%,0.3%
Cc1ccc(NC(=S)N2CCCC(CO)C2)c(C)c1 (centres undefined),?,0.0%,·,10.4%,16.9µM*,17.2%
O=C(c1cc(-c2cccs2)nc2ccccc12)N1CCN(S(=O)(=O)c2cccc(F)c2)CC1,0.2%,?,-9.7%,-21.8%,?,-2.5%
Cc1ccc(SCc2nc(-c3ccc(C(=O)NCC(C)c4ccccc4)cc3)oc2C)cc1 (centres undefined),·,·,·,·,-11.8%,·
Cc1ccccc1OCCCCCn1ccnc1,1.1%,-21.6%,-14.5%,-2.2%,1.5%,-2.0%
COC(=O)c1cc(-c2cc(OC)ccc2OC)nc2c1c(=O)n(C)c(=O)n2Cc1ccccc1,-0.3%,9.2µM*,·,-8.4%,2.3%,-6.9%
Cc1nc(SCC(=O)c2cccs2)c2oc3ccccc3c2n1,3.98µM*,?,10µM*,?,9.53µM*,?
O=C(O)c1cccn2c(=O)c3ccccc3nc12,-3.0%,6.1%,6.3%,-0.3%,-2.2%,3.4%
O=C(O)/C=C\c1ccc(O)c(O)c1,·,·,-2.4%[20.6 µM],·,·,·
COc1ccc(/C=N/Nc2nc(C)c([N+](=O)[O-])c(N(C)c3ccccc3)n2)cc1OC,-0.9%,17.7%,-18.4%,-2.2%,-2.8%,-2.0%
O=C(/C=C/c1ccccc1)Nc1cccnc1Oc1ccccc1F,?,4.5%,·,9.0%,4.78µM*,?
Cc1cc(NC(=O)c2ccccc2)n(C(C)(C)C)n1,8.8%,11.9%,·,0.8%,2.9%,-0.6%
O=C(Cc1ccc(Cl)cc1)N/N=C1\CCCc2ccccc21,-6.3%,-4.2%,-21.4%,-4.4%,-3.1%,-6.4%
Cc1nc2sc(-c3ccccc3)cc2c(=O)n1/N=C/N(C)C,2.82µM*,?,11.2µM*,?,19µM*,2.51µM*
CC(=O)c1sc(NC(=O)c2oc3ccc(F)cc3c2C)nc1C,2.82µM*,?,·,18.2%,1.9µM*,2.24µM*
O=C(COc1ccc(Cl)cc1)Nc1nc(-c2cccs2)cs1,1.2%,0.9%,12.5%,2.9%,?,-2.1%
N#CC1=C(N)Oc2cc(N)ccc2C1C1CC=CCC1 (centres undefined),-3.6%,?,-12.4%,0.9%,13.7%,-6.4%
COc1ccc(CNS(=O)(=O)c2ccc3c(c2)NC(=O)C(C)C(=O)N3)cc1 (centres undefined),·,·,·,·,-9.3%,·
Cc1cccc(NC(=O)CSc2cc(C)c3ccccc3n2)c1,·,·,8.91µM*,·,-18.5%,·
COc1cc(NS(=O)(=O)c2ccc(C)cc2C)cc(OC)c1OC,-24.3%,10.3µM*,-62.9%,3.3%,3.6%,-20.4%
CCCSc1ccc2nc(-c3ccccc3)cn2c1,0.447µM*,?,·,?,0.0849µM*,0.708µM*
CCOC(=O)c1c(NC(=O)COc2ccc(C(C)(C)C)cc2)sc2c1CCCC2,·,·,-7.1%,·,-3.0%,·
Cc1ccccc1-c1nccc(-n2ccnc2)n1,·,·,7.8%,·,·,·
O=C(NCc1ccccc1)c1ccc2c(=O)[nH]c3c(C(=O)NCC4CCCO4)sc(=S)n3c2c1 (centres undefined),5.2%,-6.5%,17.9%,-4.6%,26.9µM*,-3.8%
SMILES,Rab9 promoter act,ELG1 repair inh,SMN2 splice enh,ELG1 genotox,FLuc counter,NPC1 promoter act
CCc1nnc2n1N=C(c1ccc(Cl)cc1)CS2,-4.9%,?,·,4.2%,0.4%,-4.9%
CN1CCN(CCCNC(=O)CCCOc2cc(=O)n(C)c3ccccc23)CC1,-10.1%,?,16.3%,5.0%,14.7%,-4.8%
Cn1c(=O)oc2cc(S(=O)(=O)NCCC(=O)NCc3ccc(F)cc3)ccc21,-4.5%,-2.1%,-8.2%,0.7%,-1.6%,1.6%
Oc1ccc(-c2csc(Nc3cccc4ccccc34)n2)cc1O,5.6%,11.3%,·,3.6%,?,-7.5%
Oc1c(CN2CCOCC2)cc(COCc2ccccc2)c2cccnc12,-25.3%,?,-105.3%,18.4µM*,1.1%,-17.5%
Cc1c(C)c2ccc(OCC(=O)N(C)C)c(C)c2oc1=O,-1.0%,?,?,?,-16.5%,-0.8%
Cc1ccnc(NC(=O)c2oc3ccccc3c2C)c1,2.51µM*,?,·,?,1.2µM*,2.82µM*
O=c1c(-c2ccco2)[n+]([O-])c2ccccc2n1OCc1ccccc1[N+](=O)[O-],-16.5%,23.1µM*,-16.6%,-8.7%,-15.1%,-7.2%
Cc1cccn2cc(-c3ccc4c(c3)NC(=O)CO4)nc12,?,?,·,11.4%,10.7µM*,25.3%
COc1ccccc1N1CCN(c2ccc3ccccc3n2)CC1,0.316µM*,?,·,?,0.953µM*,0.316µM*
COc1ccc(N2CCN(C(=O)CCCOc3cc(=O)n(C)c4ccccc34)CC2)cc1,1.7%,29.3%,-8.2%,-0.4%,3.0%,-1.4%
COc1ccc(-c2noc(-c3ccco3)n2)cc1OC,·,·,12.6µM*,·,7.57µM*,·
COc1ccc2cc3cc(C(=O)NC4CC4)sc3nc2c1,0.316µM*,?,·,?,0.675µM*,0.447µM*
Cc1cc(NC(=O)CCSc2ccccc2)ccc1Br,20.3%,?,?,?,23.9µM*,13.9%
Cc1ccc(S(=O)(=O)n2[nH]c(=O)cc2NC(=O)c2cccs2)cc1,-2.4%,0.0%,·,4.8%,-3.2%,9.7%
Cn1ncc2c(N3CCC(Cc4ccccc4)CC3)ncnc21,-6.3%,?,-34.7%,-8.6%,2.1%,-1.4%
Cc1ccc2cc(CCNC(=O)c3cccs3)c(=O)[nH]c2c1C,2.82µM*,?,10µM*,?,5.36µM*,2.82µM*
COc1ccc(-c2cc3nc(C)c(CCC(=O)NCc4ccc(F)cc4)c(C)n3n2)c(OC)c1,-1.5%,25.9µM*,53.3%,-10.0%,-1.6%,-3.1%
CCOC(=O)CNC(=O)C(Cc1ccccc1)NS(=O)(=O)c1cccs1 (centres undefined),-2.7%,-0.4%,-5.8%,-3.9%,0.0%,-1.4%
